The list is not random: actives were taken first. Their share in the collection is about 1.5%.
CCHF vOTU inh-1 – CCHFV vOTU protease inhibitors, primary screen, biochemical, Pep-AMC substrate, fluorescence; actives 0.55% (n = 370,000); Crimean-Congo hemorrhagic fever virus L polyprotein viral ovarian tumor (vOTU) protease …; inhibition, % at 11.5 µM; also: 0% = vehicle wells with enzyme and 100% = no enzyme wells
VHR inh abs – VHR1 phosphatase inhibitors, primary screen, biochemical, absorbance, uHTS | Dual specificity protein phosphatase 3 (Homo sapiens), P51452 | inhibition, % at 13.3 µM | recombinant VHR phosphatase, pNPP absorbance | actives 0.52% (n = 290,000); in the data active = inhibition above about 50%
Target sequence (P51452 whole entry, looked up): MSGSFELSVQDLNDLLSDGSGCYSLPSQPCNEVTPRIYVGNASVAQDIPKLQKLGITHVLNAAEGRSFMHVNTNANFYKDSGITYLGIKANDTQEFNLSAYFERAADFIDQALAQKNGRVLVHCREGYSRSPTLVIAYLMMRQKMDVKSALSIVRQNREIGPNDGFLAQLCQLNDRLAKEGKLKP
3CLpro inhibitor – SARS-CoV 3CLpro protease inhibitors, primary screen, biochemical, quenched FRET | Replicase polyprotein 1ab (Severe acute respiratory syndrome coronavirus), P0C6X7 | recombinant SARS-CoV 3CLpro, quenched FRET peptide cleavage | actives 0.14% (n = 290,000) | inhibition, % at 6 µM; in the data active = inhibition above about 12%
RecA splice inh – Mtb RecA intein splicing inhibitors, primary screen, biochemical, fluorescence, HTS | cell-free RecA intein splicing | inhibition, % (test concentration not listed) | actives 0.75% (n = 290,000); in the data active = inhibition above about 30%;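 also: 0% = vehicle wells and 100% = reference inhibitor control wells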
CCHF vOTU inh-2 – CCHFV vOTU protease inhibitors, confirmation, biochemical, Pep-AMC substrate, fluorescence; shares compounds with CCHF vOTU inh-1; Recombinant CCHFV vOTU; inhibition, % at 11.5 µM; actives 17% (n = 1,900); AID 686976, 2013
* = called active by the depositor. Rule as the data show it, unless noted: active = inhibition above about 30%; inactive = the rest.

Results for COC(=O)[C@@]12C[C@@H](CC(=O)NCc3ccc(OC)c(OC)c3)C(=O)N(Cc3ccco3)C1=CCC(C)(C)C2 ?
CCHF vOTU inh-1: 37*; CCHF vOTU inh-2: -11

How did CCN(CC)C(=O)[C@H]1C[C@H](CC(=O)NCc2cccc(C(F)(F)F)c2)C(=O)N2CCc3c([nH]c4ccc(Cl)cc34)[C@]12C do in these assays?
CCHF vOTU inh-1: 32*; CCHF vOTU inh-2: -3

How did CN(C)c1cccc2c1c(NS(=O)(=O)c1cn(C)cn1)nn2C do in these assays?
CCHF vOTU inh-1: 52*; VHR inh abs: 24; 3CLpro inhibitor: 4; RecA splice inh: 1; CCHF vOTU inh-2: 50*

Results for COC(=O)c1cc(CNC(=O)c2ccc(S(=O)(=O)N(C)c3ccccc3)cc2)ccc1OC ?
CCHF vOTU inh-1: -1

Results for CCOc1ccc(NC(=NCc2ccc3c(c2)OCO3)SC2CC(=O)N(c3ccc(C(=O)O)cc3)C2=O)cc1 (stereo not given) ?
CCHF vOTU inh-1: 30*; VHR inh abs: 12; 3CLpro inhibitor: 9; RecA splice inh: -1; CCHF vOTU inh-2: 7

What do the screens show for `Cc1ccc(C(=O)NCCNC(=O)c2cccnc2)cc1`?
CCHF vOTU inh-1: -20; VHR inh abs: -19; 3CLpro inhibitor: -4; RecA splice inh: 2

Results for CCOc1cc(C(=S)N2CCOCC2)ccc1OS(=O)(=O)c1ccc(C)cc1 ?
CCHF vOTU inh-1: 8; VHR inh abs: 16; 3CLpro inhibitor: 0; RecA splice inh: 4

Results for CCN(CC)C(=O)CSc1nnc(COc2ccccc2)n1N ?
CCHF vOTU inh-1: -7; VHR inh abs: 30; 3CLpro inhibitor: -2; RecA splice inh: 1

Results for CN1[C@H](Cc2ccccc2)COc2cccc(F)c2S1(=O)=O ?
CCHF vOTU inh-1: 3

Results for O=c1[nH]c(CN2CCc3ccccc3C2)nc2ccccc12 ?
CCHF vOTU inh-1: 44*; VHR inh abs: 7; 3CLpro inhibitor: 4; RecA splice inh: -3; CCHF vOTU inh-2: 12

What do the screens show for `CCOc1cc(/C=N/Nc2nnc(C)n2N)ccc1O`?
CCHF vOTU inh-1: 117*; VHR inh abs: -5; 3CLpro inhibitor: -4; RecA splice inh: -6; CCHF vOTU inh-2: 5

How did CCCCCCn1c(=O)n2n(c1=O)[C@@H]1CN(S(=O)(=O)c3ccc(C)cc3)C[C@]1(O)[C@@H](OC(=O)NCc1ccc(OC)c(OC)c1)C2 do in these assays?
CCHF vOTU inh-1: 43*; CCHF vOTU inh-2: -9

What do the screens show for `FC(F)(F)C1=Nc2cccc3cccc(c23)N1`?
CCHF vOTU inh-1: 41*; CCHF vOTU inh-2: 17

What do the screens show for `COc1ccccc1C1N(c2ccc(Cl)cc2)C(=O)C2CCCN21` (stereo not given)?
CCHF vOTU inh-1: -4; VHR inh abs: -8; 3CLpro inhibitor: -3; RecA splice inh: 1

Results for CCN(CC)C(=O)COc1coc(CN2CCN(c3ccccc3)CC2)cc1=O ?
CCHF vOTU inh-1: -10; VHR inh abs: -6; 3CLpro inhibitor: 6; RecA splice inh: -1

What do the screens show for `CC[C@@H]1C=C(C(=O)O)[C@H](c2ccc(Cl)cc2)N1S(=O)(=O)c1ccc(C)cc1`?
CCHF vOTU inh-1: 32*; CCHF vOTU inh-2: -15

Results for CCc1nc2c(OCCC3CCCCC3)cccn2c1N(C)C(=O)c1ccc(C)cc1 ?
CCHF vOTU inh-1: 37*; CCHF vOTU inh-2: 6

Results for COc1ccccc1Cc1c(C(C)(C)C)nc2c(C)cc(Br)cn12 ?
CCHF vOTU inh-1: 5

Results for Cc1[nH]c2ccccc2c1CC#N ?
CCHF vOTU inh-1: -6; VHR inh abs: -8; 3CLpro inhibitor: 6; RecA splice inh: -1

How did Cc1ccc(S(=O)(=O)/N=C2\C=C(NS(=O)(=O)c3ccccc3)C(=O)c3ccccc32)c(C)c1 do in these assays?
CCHF vOTU inh-1: 11

How did CCc1nnc(N/N=C/c2c(F)cccc2Cl)n1N do in these assays?
CCHF vOTU inh-1: 87*; VHR inh abs: -24; 3CLpro inhibitor: 1; RecA splice inh: 4; CCHF vOTU inh-2: -12

What do the screens show for `CCCCc1nnc(NC(=O)C2=COCCO2)s1`?
CCHF vOTU inh-1: 33*; VHR inh abs: -9; 3CLpro inhibitor: -1; RecA splice inh: 0; CCHF vOTU inh-2: -17

What do the screens show for `CCOC(=O)Cc1csc(SCC(=O)NC2CCS(=O)(=O)C2)n1` (stereo not given)?
CCHF vOTU inh-1: -1

What do the screens show for `CCOc1ccccc1C(C(=O)NC1CCCC1)N(C(=O)c1csnn1)C1CC1` (stereo not given)?
CCHF vOTU inh-1: -5; VHR inh abs: 5; 3CLpro inhibitor: -4

Results for C/C(=N\NC(=O)c1ccccc1-n1cccc1)c1ccccn1 ?
CCHF vOTU inh-1: 37*; CCHF vOTU inh-2: -13

What do the screens show for `COc1ccc(NC(=O)c2sc(=O)n(Cc3ccc(F)c(Cl)c3)c2C)cc1OC`?
CCHF vOTU inh-1: 31*; CCHF vOTU inh-2: -14

How did CCCCNc1ccc2nsnc2c1[N+](=O)[O-] do in these assays?
CCHF vOTU inh-1: 57*; VHR inh abs: -1; 3CLpro inhibitor: -4; RecA splice inh: 0; CCHF vOTU inh-2: -6

How did Cc1ccc(C)c(N(C(=O)Cn2nnc3ccccc32)C(C(=O)NC(C)(C)C)c2ccsc2)c1 (stereo not given) do in these assays?
CCHF vOTU inh-1: -14; VHR inh abs: 25; 3CLpro inhibitor: 6; RecA splice inh: -2

What do the screens show for `Cc1no[n+]([O-])c1COc1cccc(/C=N/Nc2nncn2N)c1`?
CCHF vOTU inh-1: 109*; VHR inh abs: -7; 3CLpro inhibitor: 0; RecA splice inh: 3; CCHF vOTU inh-2: -14

How did COc1ccc(NC(=O)c2cc(-c3cc(F)ccc3OC(C)C)n[nH]2)cc1OC do in these assays?
CCHF vOTU inh-1: -4

What do the screens show for `CCC(C(=O)O)N1C(=O)/C(=C/C(C)=C/c2ccccc2)SC1=S` (stereo not given)?
CCHF vOTU inh-1: 22; VHR inh abs: 1; 3CLpro inhibitor: 3; RecA splice inh: 11

How did COc1ccc(NS(=O)(=O)c2cc([N+](=O)[O-])ccc2NN=Cc2ccccc2OCC(=O)O)cc1 do in these assays?
CCHF vOTU inh-1: 14

Results for COCCN(C(=O)Nc1ccccc1OC)c1nc2ccccc2s1 ?
CCHF vOTU inh-1: 6; VHR inh abs: 8; 3CLpro inhibitor: -1; RecA splice inh: 11

Screens as filed in PubChem.
